High-throughput results deposited in PubChem BioAssay by National Center for Advancing Translational Sciences (NCATS).
The entries come from a sample that favours hits as a whole.
MARV entry inh: blocks Marburg virus binding to or entry into cells; Potency, µM (titrated, usually from 37.8 µM), most hits filed as inhibitors; 1.8% of 300,000 active; AID 540276; Marburg virus pseudotyped entry inhibition, cell reporter; calls by dose curve; tested in HEK293 cells
Shiga inhibitor: inhibitors of Shiga toxin in Vero cells | Vero cells, Shiga toxin protein synthesis inhibition reporter | 9.2% of 290,000 active | inhibition, % at 38.7 µM | AID 2315; in the data active = inhibition mostly above about 28%, no sharp cut-off; inactive = mostly below about 43%
AMA1 RON2 block: inhibitors of Plasmodium falciparum AMA1-RON2 interaction; AlphaScreen AMA1-biotinylated RON2 peptide binding; Potency, µM (top dose mostly 58.2 µM), most hits filed as inhibitors; 0.2% of 360,000 active; AID 720542; active = well fitted inhibition curve with a large enough effect; inconclusive = small, poorly fitted or top-dose-only effect; inactive = no such curve, though single readings can be large or run the other way; also: nearly all actives have a fitted effect of over 45% in size
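AMA1 (3D7) with his tag at 25 nM final met compounds first, then biotinylated RON2 peptide at 25 nM; detection used donor plus acceptor beads, 10 µg/mL apiece, read by AlphaScreen after 30 min at room temperature.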
CHX counter: counter-screen for Shiga toxin inhibitors: cycloheximide protein synthesis inhibition. cell reporter, cycloheximide protein synthesis inhibition counterscreen. max response, %. 12% of 300,000 active; in the data active = max response mostly above about 13%, no sharp cut-off; inactive = mostly below about 14%; also: read at 38.3 µM for the half of the compounds with a filed dose
LASV entry inh: Lassa virus entry inhibition. Lassa virus pseudotype entry inhibition, cell reporter. Potency, µM (highest dose often 37.9 µM), most hits filed as inhibitors. 1.2% of 300,000 active. AID 540256; calls by dose curve; tested in HEK293 cells; also: nearly all actives have a fitted effect of over 50% in size
Large screens that a line does not name were inactive.

CCCCNC(=S)Nc1ccc(C(F)(F)F)cc1	MARV entry inh inconclusive, Shiga inhibitor 30.4, CHX counter 18.9
Cc1ccc(-n2[nH]c(C)c(/C=N/Nc3ccc([N+](=O)[O-])cc3[N+](=O)[O-])c2=O)cc1	MARV entry inh inconclusive
CC(C)Cn1cnc2sc3c(c2c1=N)CCCC3	MARV entry inh inconclusive
COc1cc2c3c(cccc3c1)C(=O)N(CCN1CCCC1)C2=O	none (no result: MARV entry inh, Shiga inhibitor, CHX counter, LASV entry inh)
CC1CCCCN1Cc1c(O)ccc2c(=O)c(-c3nc4ccccc4s3)c(N)oc12 (stereo not given)	MARV entry inh 2.5µM, Shiga inhibitor 63, CHX counter 40, LASV entry inh inconclusive
CC(C)(C)c1ccc(C(=O)NC(=S)NNC(=O)COc2ccccc2)cc1	CHX counter 17 (no result: MARV entry inh, LASV entry inh)
COCCNC(=O)C1(C)CCN(C(=O)c2sccc2C)C1 (stereo not given)	none (no result: MARV entry inh, Shiga inhibitor, CHX counter, LASV entry inh)
CCN1CCN(c2nc3ccccc3s2)CC1	MARV entry inh inconclusive, Shiga inhibitor 77, CHX counter 33, LASV entry inh inconclusive
N#CCCn1c2ccccc2c2nc3ccccc3nc21	none
C=CC(n1cncn1)C(O)(c1ccccc1)c1ccccc1 (stereo not given)	none (no result: MARV entry inh, Shiga inhibitor, CHX counter, LASV entry inh)
Cc1c(C)c2ccc(O[C@@H]3O[C@H](CO)[C@H](O)[C@H](O)[C@H]3O)cc2oc1=O	none (no result: MARV entry inh, LASV entry inh)
CC(C)[C@H](NC(=O)N1c2ccccc2NC(=O)[C@@H]1C(C)C)C(=O)N[C@H](Cc1ccccc1)C(=O)O	none (no result: MARV entry inh, LASV entry inh)
COc1ccc2nc(SCC(N)=O)cc(C)c2c1	none
COc1ccc2c(-c3ccccc3)cc(SCC(N)=O)nc2c1	MARV entry inh 5.6µM, LASV entry inh inconclusive
c1ccc2c(c1)OC[C@@H](C1=NCCN1)O2	none (no result: Shiga inhibitor, AMA1 RON2 block, CHX counter, LASV entry inh)
COc1cccc(NC(=O)c2sc(-n3nc(C)c(Cc4ccccc4Cl)c3C)nc2C)c1	none (no result: Shiga inhibitor, AMA1 RON2 block, CHX counter)
Fc1ccccc1/C=N/Nc1ccc(Cl)nn1	Shiga inhibitor 38 (no result: MARV entry inh, LASV entry inh)
CCC(C)/C(C)=N/NC(=O)c1ccc(CSc2nc3ccccc3s2)cc1 (stereo not given)	CHX counter 20, LASV entry inh inconclusive
CN(CC(=O)Nc1ccccc1N1CCCC1)S(=O)(=O)c1ccc(F)cc1	none (no result: Shiga inhibitor, CHX counter)
O=C(CN1C(=O)CCOc2ccccc21)Nc1ccc(Cl)c(S(=O)(=O)N2CCOCC2)c1	none (no result: MARV entry inh, Shiga inhibitor, CHX counter, LASV entry inh)
O=S(=O)(Nc1cccnc1)c1cccc(C(F)(F)F)c1	LASV entry inh inconclusive
Nc1cc(C(=O)O)c(N)c2c1C(=O)c1ccccc1C2=O	AMA1 RON2 block 17.8µM (no result: MARV entry inh, LASV entry inh)
N#Cc1nc(-c2ccc(OCc3ccccc3)cc2)oc1NCc1ccco1	MARV entry inh inconclusive
Cc1ccc(-c2ccc(=O)n(CC(=O)Nc3ccc(C(C)C)cc3)n2)cc1	none (no result: Shiga inhibitor, AMA1 RON2 block, CHX counter)
Cc1ccc(S(=O)(=O)N2CCCc3cc(NC(=O)c4c(F)cccc4F)ccc32)cc1	none (no result: MARV entry inh)
CC1CCC(C(C)C)C(OCC(O)CN2CCCC(C)C2)C1 (stereo not given)	MARV entry inh inconclusive, LASV entry inh 5.6µM
Oc1ccccc1C1C=C(c2ccc3c(c2)OCO3)NC(c2cccc(Br)c2)N1 (stereo not given)	Shiga inhibitor 93, CHX counter 28 (no result: MARV entry inh, AMA1 RON2 block, LASV entry inh)
FC(F)(F)c1nnc(-c2ccccc2)nc1Sc1ccc(Cl)cc1	MARV entry inh 15µM, LASV entry inh inconclusive
CC(Sc1nnc2c(n1)[nH]c1ccccc12)C(=O)NC1CCCCC1 (stereo not given)	MARV entry inh 4.5µM, LASV entry inh inconclusive
O=C(Cc1ccccc1)Nc1nonc1NC(=O)c1ccccc1	MARV entry inh 13µM, LASV entry inh inconclusive
O=S(=O)(Nc1cccc2ccccc12)c1cccs1	CHX counter 9.3
O=C(NCCc1ccc(F)cc1)c1coc(=O)c(Br)c1	none (no result: MARV entry inh, LASV entry inh)
CC(=O)Nc1ccc(NC(=O)c2nc(S(=O)(=O)Cc3cccc(C)c3)ncc2Cl)cc1	Shiga inhibitor 99, CHX counter 46, LASV entry inh inconclusive
CCN1CCCC1CNC(=O)C1CCN(Cc2nc(-c3cccc(Br)c3)oc2C)CC1 (stereo not given)	MARV entry inh 3.5µM, LASV entry inh 11µM
Cn1cccc1-c1nc2ccc(NC(=O)c3cccs3)cc2[nH]1	MARV entry inh inconclusive, CHX counter 26, LASV entry inh inconclusive
Cc1ccccc1OCCn1ccnc1	CHX counter 38 (no result: MARV entry inh, LASV entry inh)
O=C1c2ccccc2CCC12OC2c1ccncc1 (stereo not given)	none (no result: MARV entry inh, Shiga inhibitor, CHX counter, LASV entry inh)
COC(=O)[C@@H](Cc1ccccc1)NC(=O)Cn1cc(C)c(=O)[nH]c1=O	none (no result: MARV entry inh, Shiga inhibitor, CHX counter, LASV entry inh)
COc1ccc(NC(=O)n2ncc3c(C)cccc32)cc1OC	Shiga inhibitor 63.5, CHX counter 35.6 (no result: MARV entry inh, LASV entry inh)
CC(=O)c1cccc(NC(=S)NC(=O)c2ccc(C)cc2Cl)c1	Shiga inhibitor 90, CHX counter 38 (no result: MARV entry inh, LASV entry inh)
Cc1cc2nc(-c3ccc(SCC(=O)Nc4ccc(S(=O)(=O)N5CCCC5)cc4)nc3)[nH]c2cc1C	MARV entry inh 12µM, Shiga inhibitor 81, CHX counter 36, LASV entry inh inconclusive
O=C(NC(=S)NC1CCCCCC1)c1cncc(Br)c1	MARV entry inh inconclusive, Shiga inhibitor 85, CHX counter 40, LASV entry inh inconclusive
COc1ccc(-n2c(SCC(=O)Nc3ccccc3C)nc(O)c(Cc3ccccc3)c2=O)cc1	none
Cc1ccc(S(=O)(=O)NCCc2cn3c(C)csc3n2)cc1	none (no result: MARV entry inh, Shiga inhibitor, AMA1 RON2 block, CHX counter)
CC(=O)NC(NC(=S)Nc1ccc(N=Nc2ccccc2C)cc1C)C(Cl)(Cl)Cl (stereo not given)	MARV entry inh inconclusive, Shiga inhibitor 114, CHX counter 29
Cc1ccc(NCC(=O)N/N=C\c2ccc[nH]2)cc1	MARV entry inh 3.2µM, LASV entry inh inconclusive
CCOc1ccc2ccccc2c1C(=O)Nc1cc(=O)n(C)c(=O)n1C	none (no result: MARV entry inh, LASV entry inh)
COc1ccc(C)cc1NC(=O)CSc1ccc(-c2cccnc2)nn1	none (no result: MARV entry inh, LASV entry inh)
O=C(NNC(=S)Nc1ccccc1)c1cccc(Br)c1	CHX counter 26.2, LASV entry inh inconclusive
CC(=O)c1ccc(N2CCN(C(=O)c3ccc(C(=O)c4ccccc4)cc3)CC2)cc1	none (no result: MARV entry inh, Shiga inhibitor, CHX counter, LASV entry inh)
Cn1c(OCc2cccnc2)nc2c1c(=O)n(Cc1ccc(Cl)cc1)c(=O)n2C	MARV entry inh inconclusive, LASV entry inh 16µM (no result: Shiga inhibitor, CHX counter)
CCOC(=O)c1ccc(NC2=CC(=O)C(=O)c3ccccc32)cc1	MARV entry inh inconclusive, LASV entry inh inconclusive
O=C(Cc1nc2ccccc2s1)c1ccc(O)cc1O	Shiga inhibitor 65, CHX counter 41 (no result: AMA1 RON2 block, LASV entry inh)
Cc1nnc(N/N=C/c2cccc(C(F)(F)F)c2)n1N	MARV entry inh inconclusive
CCCCOc1ccc(/C=C/C(=O)NCCc2nc3ccccc3[nH]2)cc1	none
Cc1ccc(/C=C/C(=O)CCC(=O)O)cc1	Shiga inhibitor 64, CHX counter 35
COc1ccc(NC(=O)c2ccc3c(c2)OCO3)cc1S(=O)(=O)N1CCOCC1	none (no result: MARV entry inh, Shiga inhibitor, CHX counter, LASV entry inh)
CCOc1cc(C(=O)O/N=C(\N)c2ccc([N+](=O)[O-])cc2)cc(OCC)c1OCC	MARV entry inh inconclusive
C/C(=N\NC(=S)NC1CCCCC1)c1ccccc1	CHX counter 12
